# Assay outcomes (PubChem BioAssay)
# PostGolgi yeast: phenotypic screen on post-Golgi transport, primary screen. post-Golgi transport phenotypic cell assay. inhibition, % at 10 µM. actives 0.9% (n = 98,000). AID 739, 2007;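 also: yeast cells grown in 1536-well plates; yeast grown about 18 h at 30C before absorbance read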
# CYP2C19 act: human CYP2C19 activators, primary screen, biochemical, luminescence; Cytochrome P450 2C19 (Homo sapiens), P33261; recombinant CYP2C19, luciferin-H EGE luminescence; hits give high values; 0 = fully inhibited enzyme, 1 = untreated enzyme; activation factor at 5 µM; 96,000 tested, under 10 active;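 active = activation factor of at least 2 at 5 µM in the primary screen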;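 also: 0 = wells with 2.5 mM tranylcypromine and 1 = vehicle-only wells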
# CYP2C9 act: human CYP2C9 activators, primary screen, biochemical, luminescence; actives 1.4% (n = 96,000); recombinant CYP2C9, luciferin-H conversion; hits give high values; factor 1 = untreated enzyme, 0 = blocked; AID 1024, 2008; activation factor at 5 µM; Cytochrome P450 2C9 (Homo sapiens), P11712;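 active = activation factor of 2 or more for CYP2C9 at a 5 µM dose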;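 also: 0 = sulfaphenazole-blocked wells and 1 = vehicle-only wells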
# Target sequence (P11712 whole entry, looked up): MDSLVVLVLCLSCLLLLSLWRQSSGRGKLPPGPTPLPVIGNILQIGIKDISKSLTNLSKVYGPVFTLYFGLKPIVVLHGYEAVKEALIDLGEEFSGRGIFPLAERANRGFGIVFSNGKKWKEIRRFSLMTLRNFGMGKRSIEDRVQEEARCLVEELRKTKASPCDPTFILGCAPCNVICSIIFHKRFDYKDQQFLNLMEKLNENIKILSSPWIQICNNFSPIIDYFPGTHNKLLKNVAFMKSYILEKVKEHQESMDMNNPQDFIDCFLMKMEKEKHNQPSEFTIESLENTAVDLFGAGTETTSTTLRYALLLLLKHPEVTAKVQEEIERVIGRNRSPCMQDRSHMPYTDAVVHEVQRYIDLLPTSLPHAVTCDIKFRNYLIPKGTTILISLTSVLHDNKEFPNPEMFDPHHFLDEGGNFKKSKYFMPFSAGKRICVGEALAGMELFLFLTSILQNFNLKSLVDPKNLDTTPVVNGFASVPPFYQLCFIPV
# CYP2C19 inh: blockers of cytochrome P450 2C19 activity – biochemical, luminescence, ADME assay, primary screen; P33261; CYP2C19 Supersomes, luciferin-H EGE luminescence, 30 min; inhibition, % at 5 µM; actives 21% (n = 96,000); AID 778, 2007;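 active = CYP2C19 inhibition above a set limit at 5 µM in the primary screen, cut at about 50% in these data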;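 also: plate controls were negative control wells for no effect and 2.5 mM tranylcypromine positive control for full effect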
# CYP2C9 inh: blockers of cytochrome P450 2C9 activity – biochemical, luminescence, ADME assay, primary screen. P11712. CYP2C9 Supersomes, luciferin-H conversion. inhibition, % at 5 µM. actives 20% (n = 96,000). AID 777, 2007;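 active = blocking of liver enzyme CYP2C9 beyond about 50% at 5 µM, limit read from the data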
# PostGolgi ctrl: growth inhibition of yeast control strain, primary screen, counter-screen for post-Golgi transport modulator project | actives 5% (n = 98,000) | efflux-deficient yeast background strain, growth absorbance A615, 16 h | inhibition, % at 10 µM
# Numbers without * were called inactive; . = no result given. Most compounds without a hit are left out; they make up all but 32% or so of the library. Rule as the data show it, unless noted: active = inhibition above about 30%; inactive = the rest.
SMILES,PostGolgi yeast,CYP2C19 act,CYP2C9 act,CYP2C19 inh,CYP2C9 inh,PostGolgi ctrl
Cn1nnnc1SCC(=O)N1CCc2ccccc2C1,-4,0.3,1.2,70*,-15,-2
Cc1csc(NC(=O)C2COc3ccccc3O2)n1 (configuration not stated),3,0.2,0.5,83*,48,27
COC(=O)c1ccc(C)c(N(CCO)CCO)c1,-3,0.7,1,26,1,-3
Cn1c(SCCOc2ccc(Cl)cc2)nnc1-c1ccncc1,-4,0.2,0.7,78*,31,2
O=c1[nH]c(=O)n(C2CCCCCC2)c(O)c1C=NCc1ccc(F)cc1,1,1,1.1,0,-6,50*
CCN(CC)CCNC(=O)Cn1c(C)cc2ccccc2c1=O,-7,1.1,1.1,-8,-14,-2
Cc1ccc(S(=O)(=O)NC(CC(C)C)C(=O)Oc2ccc3c4c(c(=O)oc3c2)CCC4)cc1 (configuration not stated),60*,0.7,0.8,31,24,16
Cc1nnc(Oc2ccccc2F)c2ccccc12,0,0.8,1.2,23,-22,29
O=C(Nc1ccc(CN2CCCCC2)cc1)c1ccc2c(c1)OCO2,-2,1.1,1,-14,-2,-4
CC1(C)CC(=O)C(C(=S)Nc2ccccc2)=C(NCCN2CCOCC2)C1,-5,0.9,1,12,1,17
O=C(Nc1ccc2c(c1)OCO2)c1ccc(Br)s1,-18,0.5,0.6,54*,35,-3
CC(C)(CN=C1NS(=O)(=O)c2ccccc21)CNC(=O)CN1C(=O)c2ccccc2C1=O,1,0.8,0.5,22,46,1
Cc1cc2ncn(CCOc3ccccc3C#N)c2cc1C,14,0.2,0.5,77*,51*,23
CC(C)c1nnc(NC(=O)C2c3ccccc3Oc3ccccc32)s1,-1,0.9,0.8,7,20,3
Cc1cccc(C(=O)N2c3ccccc3C(=O)OC2c2ccc3c(c2)OCO3)c1 (configuration not stated),-3,0.7,0.4,27,58*,13
CCOC(=O)N1CCN(C(=O)C2CCCN(S(=O)(=O)c3ccc(C)cc3)C2)CC1 (configuration not stated),2,0.5,1.6,53*,-57,4
O=C(Nc1ccc(Cl)cn1)c1ccc(COCC(F)(F)C(F)F)o1,0,0.3,0.8,72*,22,6
O=C1Nc2ccc(S(=O)(=O)N3CCOCC3)c3cccc1c23,2,0.4,1.2,59*,-18,-1
Cc1ccc(NC(=O)Cn2cccc2)cc1C,4,0.5,0.8,47,22,1
Cc1cc(C)c(C)c(C(=O)CSc2nnc(C)c(=O)[nH]2)c1C,-6,0.9,0.1,8,94*,-6
CSc1nnc(-c2ccccc2N=Cc2c(C)[nH]n(-c3ccccc3)c2=O)c(=O)[nH]1,5,1,0.7,-2,32,4
Cc1ccc(-c2nc3ccccc3[nH]2)cc1NC(=S)NC(=O)c1ccccc1Br,6,0.6,0.4,38,63*,37*
O=C(O)c1cc(S(=O)(=O)Nc2ccc3c(c2)OCCO3)c(Cl)cc1Cl,4,0.9,0.5,15,51*,-1
CC(=O)C1=C(C)NC(SCc2cccc([N+](=O)[O-])c2)=C(C#N)C1c1ccco1 (configuration not stated),-5,0,0.2,100*,84*,8
CCOC(=O)C(C)Sc1nnc(Cc2cc(=O)[nH]c(=O)[nH]2)n1-c1ccc(Cl)cc1 (configuration not stated),5,.,.,.,.,6
SMILES,PostGolgi yeast,CYP2C19 act,CYP2C9 act,CYP2C19 inh,CYP2C9 inh,PostGolgi ctrl
COc1ccc(N/C=C\C(=O)c2ccc3c(c2)OCO3)cc1,-7,0.7,1.2,27,-19,-4
CC1CCC(N2CCN(c3ncccn3)CC2)C1 (configuration not stated),25,0.5,1,46,3,22
O=C(NCCCn1ccnc1)NC(C(F)(F)F)C(F)(F)F,0,0.2,0.3,80*,68*,12
CCOC(=O)C1=C(CC)OC(N)=C(C#N)C1c1ccc(OC)cc1OC (configuration not stated),-7,.,.,.,.,10
COc1cccc(NC(=O)CSc2nc3c(c(=O)n2C)SC(C)C3)c1 (configuration not stated),7,0.1,0.2,93*,75*,24
N/C(=N\OC(=O)CCC1CCCCC1)c1cccnc1,1,0.8,1,18,2,33*
CCC1=NN(C(=O)C(=O)Nc2ccc(OC)cc2)C(O)(C(F)(F)F)C1 (configuration not stated),2,0.9,0.9,14,12,9
O=S(=O)(c1ccc2c(c1)OCCO2)N1CCN(Cc2ccccc2)CC1,-4,0.2,1.4,82*,-40,13
Cc1ccc(NC2c3ncccc3C(=O)N2Cc2ccc(F)cc2)cc1 (configuration not stated),8,0.7,0.5,32,53*,17
C/C(=N\NC(=O)c1cccc(Br)c1)c1ccc(Br)cc1,-9,0.9,0.9,12,11,2
COc1ccccc1N1CCN(C(=O)c2c(-c3ccccc3)noc2C)CC1,-2,0.4,0.7,55*,28,12
O=C(Cn1cnc2ccccc2c1=O)OCCCCN1C(=O)c2ccccc2C1=O,-3,0.8,0.7,16,35,8
Cc1ccc(S(=O)(=O)N2CCC(C(=O)Nc3nnc(C4CCCC4)s3)CC2)cc1,4,1,1,5,3,-8
CCOC(=O)c1cc2sccc2n1CC(=O)Nc1ccc2c(c1)OCCO2,0,1.1,0.8,-6,18,0
COc1ccc(OC)c(-c2csc3nnc(SCC(=O)Nc4ccc(NC(C)=O)cc4)n23)c1,-16,0.8,0.5,24,53*,-2
Cc1nnsc1SC(C)C(=O)O (configuration not stated),3,1,1,-1,-1,-2
O=C(c1cccc(-c2nnc(-c3ccccc3)o2)c1)N1CCCCC1,7,0.4,0.4,56*,62*,31*
O=C(OCC(=O)N1CCN(C(=O)c2ccco2)CC1)c1ccccc1O,-4,0.5,0.3,46,72*,1
Cc1cccc(NC(=O)COc2nsnc2N2CCOCC2)c1,7,0.4,0.8,56*,17,8
CCCCCOc1ccc(CSC(=N)N)cc1[N+](=O)[O-],-3,0.6,0.7,37,30,6
O=C(O)/C=C/C(=O)Nc1ccccc1C(=O)Nc1ccccc1,-4,1.5,1,-48,4,7
